# Laboratory results published in PMC11006913.
# What was measured:
# Test in all cases: PBM; 200 nM protein, PBS
# Details in all cases: dsDNA, one strand shown
# HESX1 [1] = target: HESX1 (Homo sapiens, UniProt Q9UBX0 95-180, R165K)
# HESX1 [2] = target: HESX1 (Homo sapiens, UniProt Q9UBX0 95-180)
# HESX1 [3] = target: HESX1 (Homo sapiens, UniProt Q9UBX0 95-180, R109Q)
# HESX1 [4] = target: HESX1 (Homo sapiens, UniProt Q9UBX0 95-180, P111T)
# HESX1 [5] = target: HESX1 (Homo sapiens, UniProt Q9UBX0 95-180, F115L)
# Chain of HESX1 (Homo sapiens, UniProt Q9UBX0 95-180, F115L) (Q9UBX0 95-180 F115L): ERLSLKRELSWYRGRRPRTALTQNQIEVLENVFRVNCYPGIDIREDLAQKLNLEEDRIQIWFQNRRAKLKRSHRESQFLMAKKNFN
# PRRX1 [6] = target: PRRX1 (Homo sapiens, UniProt P54821 80-166, F113S)
# Chain of PRRX1 (Homo sapiens, UniProt P54821 80-166, F113S) (P54821 80-166 F113S): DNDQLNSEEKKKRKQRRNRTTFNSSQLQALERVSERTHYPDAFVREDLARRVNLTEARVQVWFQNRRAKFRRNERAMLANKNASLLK
# PRRX1 [7] = target: PRRX1 (Homo sapiens, UniProt P54821 80-166)
# Chain of PRRX1 (Homo sapiens, UniProt P54821 80-166) (P54821 80-166): as the sequence (P54821 80-166 F113S) above, with S34F counted along it
# ALX1 [8] = target: ALX1 (Homo sapiens, UniProt Q15699 118-204, L144V)
# Chain of ALX1 (Homo sapiens, UniProt Q15699 118-204, L144V) (Q15699 118-204 L144V): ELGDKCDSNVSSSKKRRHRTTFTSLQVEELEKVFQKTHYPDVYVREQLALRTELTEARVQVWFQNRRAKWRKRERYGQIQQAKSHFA
# ALX1 [9] = target: ALX1 (Homo sapiens, UniProt Q15699 118-204, L144R)
# Chain of ALX1 (Homo sapiens, UniProt Q15699 118-204, L144R) (Q15699 118-204 L144R): as the sequence (Q15699 118-204 L144V) above, with V27R counted along it
# ALX1 [10] = target: ALX1 (Homo sapiens, UniProt Q15699 118-204)
# Chain of ALX1 (Homo sapiens, UniProt Q15699 118-204) (Q15699 118-204): as the sequence (Q15699 118-204 L144V) above, with V27L counted along it
# MSX2 [11] = target: MSX2 (Homo sapiens, UniProt P35548 130-214, R199I)
# Chain of MSX2 (Homo sapiens, UniProt P35548 130-214, R199I) (P35548 130-214 R199I): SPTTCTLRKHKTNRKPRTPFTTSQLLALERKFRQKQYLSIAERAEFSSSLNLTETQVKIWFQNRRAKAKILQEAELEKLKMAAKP
# MSX2 [12] = target: MSX2 (Homo sapiens, UniProt P35548 130-214)
# Chain of MSX2 (Homo sapiens, UniProt P35548 130-214) (P35548 130-214): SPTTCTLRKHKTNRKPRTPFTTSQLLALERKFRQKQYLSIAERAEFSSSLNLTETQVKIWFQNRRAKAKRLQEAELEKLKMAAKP
# MSX2 [13] = target: MSX2 (Homo sapiens, UniProt P35548 130-214, F161Y)
# Chain of MSX2 (Homo sapiens, UniProt P35548 130-214, F161Y) (P35548 130-214 F161Y): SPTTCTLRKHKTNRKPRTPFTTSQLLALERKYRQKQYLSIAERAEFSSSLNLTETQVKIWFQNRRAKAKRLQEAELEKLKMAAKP
# ALX4 [14] = target: ALX4 (Homo sapiens, UniProt Q9H161 200-286)
# Chain of ALX4 (Homo sapiens, UniProt Q9H161 200-286) (Q9H161 200-286): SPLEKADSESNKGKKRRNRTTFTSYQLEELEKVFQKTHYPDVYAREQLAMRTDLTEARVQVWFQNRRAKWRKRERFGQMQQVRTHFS
# ALX4 [15] = target: ALX4 (Homo sapiens, UniProt Q9H161 200-286, Q225E)
# Chain of ALX4 (Homo sapiens, UniProt Q9H161 200-286, Q225E) (Q9H161 200-286 Q225E): as the sequence (Q9H161 200-286) above, with Q26E counted along it
# PROP1 [16] = target: PROP1 (Homo sapiens, UniProt O75360 56-141)
# Chain of PROP1 (Homo sapiens, UniProt O75360 56-141) (O75360 56-141): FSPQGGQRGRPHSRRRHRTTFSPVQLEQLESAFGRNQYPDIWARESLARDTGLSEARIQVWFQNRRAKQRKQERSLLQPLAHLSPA
# PROP1 [17] = target: PROP1 (Homo sapiens, UniProt O75360 56-141, R99H)
# Chain of PROP1 (Homo sapiens, UniProt O75360 56-141, R99H) (O75360 56-141 R99H): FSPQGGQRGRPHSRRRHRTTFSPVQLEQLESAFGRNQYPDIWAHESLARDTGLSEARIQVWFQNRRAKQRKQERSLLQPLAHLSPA
# ALX3 [18] = target: ALX3 (Homo sapiens, UniProt O95076 139-225, L168Q)
# Chain of ALX3 (Homo sapiens, UniProt O95076 139-225, L168Q) (O95076 139-225 L168Q): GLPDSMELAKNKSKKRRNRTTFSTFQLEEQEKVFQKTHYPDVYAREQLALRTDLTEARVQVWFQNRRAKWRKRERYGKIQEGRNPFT
# ALX3 [19] = target: ALX3 (Homo sapiens, UniProt O95076 139-225, L168V)
# Chain of ALX3 (Homo sapiens, UniProt O95076 139-225, L168V) (O95076 139-225 L168V): as the sequence (O95076 139-225 L168Q) above, with Q30V counted along it
# PROP1 [20] = target: PROP1 (Homo sapiens, UniProt O75360 56-141, F88S)
# Chain of PROP1 (Homo sapiens, UniProt O75360 56-141, F88S) (O75360 56-141 F88S): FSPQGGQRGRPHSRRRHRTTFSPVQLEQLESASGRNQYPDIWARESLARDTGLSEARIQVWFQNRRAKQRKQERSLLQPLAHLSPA
# Chain of HESX1 (Homo sapiens, UniProt Q9UBX0 95-180, P111T) (Q9UBX0 95-180 P111T): as the sequence (Q9UBX0 95-180 F115L) above, with P17T, L21F counted along it
# Chain of HESX1 (Homo sapiens, UniProt Q9UBX0 95-180, R109Q) (Q9UBX0 95-180 R109Q): as the sequence (Q9UBX0 95-180 F115L) above, with R15Q, L21F counted along it
# Chain of HESX1 (Homo sapiens, UniProt Q9UBX0 95-180, R165K) (Q9UBX0 95-180 R165K): as the sequence (Q9UBX0 95-180 F115L) above, with L21F, R71K counted along it
# Chain of HESX1 (Homo sapiens, UniProt Q9UBX0 95-180) (Q9UBX0 95-180): as the sequence (Q9UBX0 95-180 F115L) above, with L21F counted along it
sequence,measurement,setting,value
CCCCCAGC,binding signal,HESX1 [1],"6.28 upbm affinity estimate (log intensity, higher = more binding, comparable within an allelic series)"
same,binding signal,HESX1 [2],"6.22 upbm affinity estimate (log intensity, higher = more binding, comparable within an allelic series)"
same,binding signal,HESX1 [3],"6.3 upbm affinity estimate (log intensity, higher = more binding, comparable within an allelic series)"
same,binding signal,HESX1 [4],"6.31 upbm affinity estimate (log intensity, higher = more binding, comparable within an allelic series)"
same,binding signal,HESX1 [5],"6.46 upbm affinity estimate (log intensity, higher = more binding, comparable within an allelic series)"
ACCGTCCG,binding signal,HESX1 [1],"6.56 upbm affinity estimate (log intensity, higher = more binding, comparable within an allelic series)"
same,binding signal,HESX1 [2],"6.57 upbm affinity estimate (log intensity, higher = more binding, comparable within an allelic series)"
same,binding signal,HESX1 [3],"6.49 upbm affinity estimate (log intensity, higher = more binding, comparable within an allelic series)"
same,binding signal,HESX1 [4],"6.5 upbm affinity estimate (log intensity, higher = more binding, comparable within an allelic series)"
same,binding signal,HESX1 [5],"6.47 upbm affinity estimate (log intensity, higher = more binding, comparable within an allelic series)"
GCCGTCGC,binding signal,HESX1 [1],"6.39 upbm affinity estimate (log intensity, higher = more binding, comparable within an allelic series)"
same,binding signal,PRRX1 [6],"9.29 upbm affinity estimate (log intensity, higher = more binding, comparable within an allelic series)"
same,binding signal,HESX1 [2],"6.51 upbm affinity estimate (log intensity, higher = more binding, comparable within an allelic series)"
same,binding signal,HESX1 [3],"6.58 upbm affinity estimate (log intensity, higher = more binding, comparable within an allelic series)"
same,binding signal,HESX1 [4],"6.45 upbm affinity estimate (log intensity, higher = more binding, comparable within an allelic series)"
same,binding signal,HESX1 [5],"6.53 upbm affinity estimate (log intensity, higher = more binding, comparable within an allelic series)"
same,binding signal,PRRX1 [7],"9.58 upbm affinity estimate (log intensity, higher = more binding, comparable within an allelic series)"
CGACGCGA,binding signal,HESX1 [1],"6.36 upbm affinity estimate (log intensity, higher = more binding, comparable within an allelic series)"
same,binding signal,HESX1 [2],"6.45 upbm affinity estimate (log intensity, higher = more binding, comparable within an allelic series)"
same,binding signal,HESX1 [3],"6.44 upbm affinity estimate (log intensity, higher = more binding, comparable within an allelic series)"
same,binding signal,HESX1 [4],"6.38 upbm affinity estimate (log intensity, higher = more binding, comparable within an allelic series)"
same,binding signal,HESX1 [5],"6.54 upbm affinity estimate (log intensity, higher = more binding, comparable within an allelic series)"
CTGCATTA,binding signal,HESX1 [1],"7.23 upbm affinity estimate (log intensity, higher = more binding, comparable within an allelic series)"
same,binding signal,HESX1 [2],"7.34 upbm affinity estimate (log intensity, higher = more binding, comparable within an allelic series)"
same,binding signal,ALX1 [8],"8.85 upbm affinity estimate (log intensity, higher = more binding, comparable within an allelic series)"
same,binding signal,ALX1 [9],"8.64 upbm affinity estimate (log intensity, higher = more binding, comparable within an allelic series)"
same,binding signal,HESX1 [4],"7.12 upbm affinity estimate (log intensity, higher = more binding, comparable within an allelic series)"
same,binding signal,HESX1 [5],"6.71 upbm affinity estimate (log intensity, higher = more binding, comparable within an allelic series)"
same,binding signal,ALX1 [10],"9.15 upbm affinity estimate (log intensity, higher = more binding, comparable within an allelic series)"
GTCCTGCA,binding signal,HESX1 [1],"6.29 upbm affinity estimate (log intensity, higher = more binding, comparable within an allelic series)"
same,binding signal,HESX1 [2],"6.29 upbm affinity estimate (log intensity, higher = more binding, comparable within an allelic series)"
same,binding signal,HESX1 [3],"6.46 upbm affinity estimate (log intensity, higher = more binding, comparable within an allelic series)"
same,binding signal,HESX1 [4],"6.46 upbm affinity estimate (log intensity, higher = more binding, comparable within an allelic series)"
same,binding signal,HESX1 [5],"6.53 upbm affinity estimate (log intensity, higher = more binding, comparable within an allelic series)"
CGCAATTA,binding signal,HESX1 [1],"11.6 upbm affinity estimate (log intensity, higher = more binding, comparable within an allelic series)"
same,binding signal,HESX1 [2],"11.8 upbm affinity estimate (log intensity, higher = more binding, comparable within an allelic series)"
same,binding signal,MSX2 [11],"12.6 upbm affinity estimate (log intensity, higher = more binding, comparable within an allelic series)"
same,binding signal,MSX2 [12],"13.7 upbm affinity estimate (log intensity, higher = more binding, comparable within an allelic series)"
same,binding signal,HESX1 [3],"8.21 upbm affinity estimate (log intensity, higher = more binding, comparable within an allelic series)"
same,binding signal,HESX1 [4],"10.1 upbm affinity estimate (log intensity, higher = more binding, comparable within an allelic series)"
same,binding signal,MSX2 [13],"13.4 upbm affinity estimate (log intensity, higher = more binding, comparable within an allelic series)"
same,binding signal,HESX1 [5],"7.22 upbm affinity estimate (log intensity, higher = more binding, comparable within an allelic series)"
CGGGCCCG,binding signal,HESX1 [1],"6.56 upbm affinity estimate (log intensity, higher = more binding, comparable within an allelic series)"
same,binding signal,HESX1 [2],"6.74 upbm affinity estimate (log intensity, higher = more binding, comparable within an allelic series)"
same,binding signal,HESX1 [3],"6.76 upbm affinity estimate (log intensity, higher = more binding, comparable within an allelic series)"
same,binding signal,HESX1 [4],"6.72 upbm affinity estimate (log intensity, higher = more binding, comparable within an allelic series)"
same,binding signal,HESX1 [5],"6.55 upbm affinity estimate (log intensity, higher = more binding, comparable within an allelic series)"
CCAGGACC,binding signal,HESX1 [1],"6.54 upbm affinity estimate (log intensity, higher = more binding, comparable within an allelic series)"
same,binding signal,HESX1 [2],"6.39 upbm affinity estimate (log intensity, higher = more binding, comparable within an allelic series)"
same,binding signal,HESX1 [3],"6.57 upbm affinity estimate (log intensity, higher = more binding, comparable within an allelic series)"
same,binding signal,HESX1 [4],"6.52 upbm affinity estimate (log intensity, higher = more binding, comparable within an allelic series)"
same,binding signal,HESX1 [5],"6.51 upbm affinity estimate (log intensity, higher = more binding, comparable within an allelic series)"
CCGCCCCC,binding signal,HESX1 [1],"6.46 upbm affinity estimate (log intensity, higher = more binding, comparable within an allelic series)"
same,binding signal,PRRX1 [6],"9.06 upbm affinity estimate (log intensity, higher = more binding, comparable within an allelic series)"
same,binding signal,HESX1 [2],"6.33 upbm affinity estimate (log intensity, higher = more binding, comparable within an allelic series)"
same,binding signal,HESX1 [3],"6.51 upbm affinity estimate (log intensity, higher = more binding, comparable within an allelic series)"
same,binding signal,HESX1 [4],"6.43 upbm affinity estimate (log intensity, higher = more binding, comparable within an allelic series)"
same,binding signal,HESX1 [5],"6.41 upbm affinity estimate (log intensity, higher = more binding, comparable within an allelic series)"
same,binding signal,PRRX1 [7],"8.75 upbm affinity estimate (log intensity, higher = more binding, comparable within an allelic series)"
GCAGGCGC,binding signal,HESX1 [1],"6.11 upbm affinity estimate (log intensity, higher = more binding, comparable within an allelic series)"
same,binding signal,HESX1 [2],"5.98 upbm affinity estimate (log intensity, higher = more binding, comparable within an allelic series)"
same,binding signal,ALX1 [8],"5.82 upbm affinity estimate (log intensity, higher = more binding, comparable within an allelic series)"
same,binding signal,ALX1 [9],"5.84 upbm affinity estimate (log intensity, higher = more binding, comparable within an allelic series)"
same,binding signal,HESX1 [3],"6.31 upbm affinity estimate (log intensity, higher = more binding, comparable within an allelic series)"
same,binding signal,HESX1 [4],"6.16 upbm affinity estimate (log intensity, higher = more binding, comparable within an allelic series)"
same,binding signal,HESX1 [5],"6.37 upbm affinity estimate (log intensity, higher = more binding, comparable within an allelic series)"
same,binding signal,ALX1 [10],"5.72 upbm affinity estimate (log intensity, higher = more binding, comparable within an allelic series)"
AATAATTG,binding signal,HESX1 [1],"12.3 upbm affinity estimate (log intensity, higher = more binding, comparable within an allelic series)"
same,binding signal,ALX4 [14],"13.5 upbm affinity estimate (log intensity, higher = more binding, comparable within an allelic series)"
same,binding signal,PRRX1 [6],"11.2 upbm affinity estimate (log intensity, higher = more binding, comparable within an allelic series)"
same,binding signal,ALX4 [15],"12.8 upbm affinity estimate (log intensity, higher = more binding, comparable within an allelic series)"
same,binding signal,HESX1 [2],"12.4 upbm affinity estimate (log intensity, higher = more binding, comparable within an allelic series)"
same,binding signal,MSX2 [11],"12.6 upbm affinity estimate (log intensity, higher = more binding, comparable within an allelic series)"
same,binding signal,ALX1 [8],"11.5 upbm affinity estimate (log intensity, higher = more binding, comparable within an allelic series)"
same,binding signal,ALX1 [9],"11.3 upbm affinity estimate (log intensity, higher = more binding, comparable within an allelic series)"
same,binding signal,MSX2 [12],"13.7 upbm affinity estimate (log intensity, higher = more binding, comparable within an allelic series)"
same,binding signal,PROP1 [16],"11 upbm affinity estimate (log intensity, higher = more binding, comparable within an allelic series)"
same,binding signal,HESX1 [3],"8.84 upbm affinity estimate (log intensity, higher = more binding, comparable within an allelic series)"
same,binding signal,PROP1 [17],"11.1 upbm affinity estimate (log intensity, higher = more binding, comparable within an allelic series)"
same,binding signal,ALX3 [18],"10.3 upbm affinity estimate (log intensity, higher = more binding, comparable within an allelic series)"
same,binding signal,HESX1 [4],"10.8 upbm affinity estimate (log intensity, higher = more binding, comparable within an allelic series)"
same,binding signal,ALX3 [19],"9.75 upbm affinity estimate (log intensity, higher = more binding, comparable within an allelic series)"
same,binding signal,PROP1 [20],"7.6 upbm affinity estimate (log intensity, higher = more binding, comparable within an allelic series)"
same,binding signal,MSX2 [13],"13.4 upbm affinity estimate (log intensity, higher = more binding, comparable within an allelic series)"
same,binding signal,HESX1 [5],"8.12 upbm affinity estimate (log intensity, higher = more binding, comparable within an allelic series)"
same,binding signal,PRRX1 [7],"13.2 upbm affinity estimate (log intensity, higher = more binding, comparable within an allelic series)"
GCCAGCGA,binding signal,HESX1 [1],"6.34 upbm affinity estimate (log intensity, higher = more binding, comparable within an allelic series)"
same,binding signal,HESX1 [2],"6.55 upbm affinity estimate (log intensity, higher = more binding, comparable within an allelic series)"
same,binding signal,HESX1 [3],"6.49 upbm affinity estimate (log intensity, higher = more binding, comparable within an allelic series)"
same,binding signal,HESX1 [4],"6.48 upbm affinity estimate (log intensity, higher = more binding, comparable within an allelic series)"
same,binding signal,HESX1 [5],"6.56 upbm affinity estimate (log intensity, higher = more binding, comparable within an allelic series)"
CAGCCAGG,binding signal,HESX1 [1],"6.31 upbm affinity estimate (log intensity, higher = more binding, comparable within an allelic series)"
same,binding signal,HESX1 [2],"6.36 upbm affinity estimate (log intensity, higher = more binding, comparable within an allelic series)"
same,binding signal,HESX1 [3],"6.38 upbm affinity estimate (log intensity, higher = more binding, comparable within an allelic series)"
same,binding signal,HESX1 [4],"6.49 upbm affinity estimate (log intensity, higher = more binding, comparable within an allelic series)"
same,binding signal,HESX1 [5],"6.49 upbm affinity estimate (log intensity, higher = more binding, comparable within an allelic series)"
AGCTGCCT,binding signal,HESX1 [1],"6.48 upbm affinity estimate (log intensity, higher = more binding, comparable within an allelic series)"
same,binding signal,HESX1 [2],"6.48 upbm affinity estimate (log intensity, higher = more binding, comparable within an allelic series)"
same,binding signal,HESX1 [3],"6.53 upbm affinity estimate (log intensity, higher = more binding, comparable within an allelic series)"
same,binding signal,HESX1 [4],"6.48 upbm affinity estimate (log intensity, higher = more binding, comparable within an allelic series)"
same,binding signal,HESX1 [5],"6.43 upbm affinity estimate (log intensity, higher = more binding, comparable within an allelic series)"
